PLCb3 inh: human PLC-beta3 inhibitors, primary screen, biochemical, fluorescence. Purified PLC-beta3, fluorogenic substrate. inhibition, % at 12.2 µM. hit rate 0.18% among 370,000. AID 720704, 2013; in the data active = inhibition above about 11%;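 also: 0% = median of compound wells on plate and 100% = full blocker control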
ADAM10 inh: human ADAM10 inhibitors, primary screen, biochemical, QFRET, HTS; Disintegrin and metalloproteinase domain-containing protein 10 (Homo sapiens), O14672; recombinant ADAM10, EDANS/DABCYL FRET peptide cleavage, 3 h; inhibition, % at 7 µM; hit rate 0.62% among 370,000;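 active = inhibition above a per-campaign cutoff equal to the mean of compounds falling between control-based bounds plus 3 SD, cut at about 20% in these data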;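 also: 0% = DMSO wells while the 100% control is not disclosed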
PLCg1 inh: PLC-gamma1 enzyme inhibitors, primary screen, biochemical, fluorescence, purified enzyme. hit rate 0.84% among 370,000. inhibition, % at 12.2 µM. fluorogenic substrate. AID 720700, 2013
KLK7 zymogen act: proKLK7 zymogen activators, primary screen, biochemical, fluorescence intensity; Kallikrein-7 (Homo sapiens), P49862; purified proKLK7, EDANS-DABCYL substrate fluorescence; 100% is mature enzyme control, 0% vehicle; activation, % at 7 µM; hit rate 0.9% among 370,000; AID 652039, 2013;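 active = activation above the mean of all tested compounds plus 3 SD, computed per campaign excluding outliers beyond control limits, cut at about 13% in these data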
ADAM17 inh: ADAM17 inhibitors, primary screen, biochemical, QFRET; Disintegrin and metalloproteinase domain-containing protein 17 (Homo sapiens), P78536; recombinant ADAM17, EDANS/DABCYL FRET peptide cleavage; inhibition, % at 6.95 µM; hit rate 0.83% among 370,000; AID 720648, 2013;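 active = inhibition above the mean of compounds lying between control limits plus 3 SD, set per campaign, cut at about 8.5% in these data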;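 also: 0% = DMSO-only wells as the low control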
PLCgamma1 ctr: PLC-gamma1 enzyme inhibitors, counter-screen for PLC-beta3 inhibitor project, biochemical, fluorescence; hit rate 3.1% among 3,300; AID 743258, 2014; purified PLC-gamma1, fluorogenic substrate; inhibition, % at 12.3 µM; shares compounds with PLCg1 inh
PLCbeta3 conf: PLC-beta3 inhibitor confirmation, biochemical, fluorescence, purified enzyme. shares compounds with PLCg1 inh. fluorogenic substrate fluorescence. inhibition, % at 12.3 µM. hit rate 1% among 3,300. AID 743261, 2014; in the data active = inhibition above about 11%
* = called active by the depositor; i = inactive; x = not tested or not shown. Only some compounds are listed: those with a hit (about 2.9% of all), similar ones and a draw of the others. Rule as the data show it, unless noted: active = inhibition above about 9.5%; inactive = the rest.

SMILES	PLCb3 inh	ADAM10 inh	PLCg1 inh	KLK7 zymogen act	ADAM17 inh	PLCgamma1 ctr	PLCbeta3 conf
Cc1cccc(C)c1N(CC(=O)NC1CCCCC1)C(=O)c1csnn1	-1	-12	16*	-1	5	-5	1
O=C(CSc1nncn1-c1ccccc1)Nc1ccc(N2CCOCC2)cc1	1	8	9.8*	0	4	-4	-2
COCCSc1ccccc1C(=O)Nc1nncs1	4	11	10*	0	0	-1	1
Cc1sc2ncn(CC(=O)NCCN3CCOCC3)c(=O)c2c1S(=O)(=O)N1CCC(C)CC1	3	1	11*	0	-1	-8	-5
CC(=O)C1C(c2ccccc2)c2c(n[nH]c2C)CC1(C)O (stereo not drawn)	3	6	12*	0	2	-4	-3
O=C(N[C@@H](Cc1ccccc1)C(=O)NC1CC1)c1ccc(Cl)cc1	-3	-2	10*	0	1	0	1
Cc1c(N=C2Nc3cccc4cccc2c34)c(=O)n(-c2ccccc2)n1C	-50	-18	-37	0	-7	x	x
Cc1cccc(NC(=O)CNC(=O)[C@@H](Cc2ccccc2)NC(=O)[C@H]2O[C@@H](n3ccc(=O)[nH]c3=O)[C@H](O)[C@@H]2O)c1C	5	0	4	0	5	x	x
O=C(/C=C/Nc1ccc(F)cc1F)c1ccc(Br)cc1	1	2	12*	0	1	-67	-60
COc1ccc(S(C)(=O)=O)cc1S(C)(=O)=O	8	-2	9.5*	0	4	-5	-2
COc1ccc(CCNC(=O)COC(=O)c2ccco2)cc1OC	-2	2	-2	0	-6	x	x
Cc1nn(-c2ccccc2)c2sc(C(=O)NCc3ccc4c(c3)OCO4)cc12	-2	12	3	0	6	x	x
O=C1CCCN1c1ccc(S(=O)(=O)N2CCCCC2)cc1[N+](=O)[O-]	3	-2	3	0	-3	x	x
COC(=O)c1cn(-c2ccccc2)c(C)c1C(=O)OC	12*	15	7	1	7	-1	-2
Cc1cc(C)cc(N(CC(=O)NC2CCC(C)CC2)S(=O)(=O)c2ccc(Cl)s2)c1 (stereo not drawn)	-2	-5	-1	1	1	x	x
CC(=O)c1cc(-c2ccc(-c3cc(C(=O)O)c4ccccc4n3)cc2)c(=O)n2c1CCC2	-355	-61	-271	-1	-24	x	x
CS(=O)(=O)N(CCc1ccccc1)CC(=O)N1CCCC1	-7	-8	-1	0	-6	x	x
CCc1ccc(NS(=O)(=O)c2ccc3c(c2)CCN3C(=O)CCC(=O)O)cc1	0	6	10*	1	3	-6	-5
C[C@H](NC(=O)c1nc[nH]c1C(=O)N[C@@H](C)C(=O)OC(C)(C)C)C(=O)OCc1ccccc1	4	10	2	0	3	x	x
O=C(CC1CCCC1)N[C@H](C(=O)N1CCC[C@H]1C(=O)NCCc1ccccc1Cl)c1ccccc1	1	-1	3	0	-5	x	x
O=C(Cc1ccc(Cl)cc1)NN1C(=O)c2ccccc2C1=O	4	9	11*	0	6	-9	0
CCOc1ccc(N2C(=O)CC(S/C(N)=N/N=C/c3cccs3)C2=O)cc1 (stereo not drawn)	5	8	10*	-1	3	3	6
Cc1cccc(CCNC(=O)C2CCCN(S(=O)(=O)c3cccc4nsnc34)C2)c1 (stereo not drawn)	9	14	17*	0	6	-2	1
Cc1cccc(S(=O)(=O)N2CCCc3ccccc32)c1	-6	3	9.6*	0	-1	-2	4
Cc1ccc(S(=O)(=O)NCCC(c2ccccc2)c2ccco2)cc1 (stereo not drawn)	0	6	6	0	2	x	x
SMILES	PLCb3 inh	ADAM10 inh	PLCg1 inh	KLK7 zymogen act	ADAM17 inh	PLCgamma1 ctr	PLCbeta3 conf
Cc1ccc(S(=O)(=O)N2CCN(C(=O)Cn3nc(C)c([N+](=O)[O-])c3C)CC2)c(C)c1	-8	-13	10*	0	-2	0	2
O=C1CC(N2CCN(c3ccccc3)CC2)C(=O)N1Cc1ccc(Cl)cc1 (stereo not drawn)	0	12	10*	0	8	-7	-3
COc1ccccc1N1CCN(c2ncnc3n[nH]c(Br)c23)CC1	-2	4	-3	-1	4	x	x
COCCNC(=O)[C@]1(C#N)CC(=O)N(C)[C@@H]1c1ccccc1	2	0	0	0	1	x	x
Cc1noc(C)c1-c1nnc(-c2ccc(C(F)(F)F)cc2)o1	1	15	10*	1	5	5	2
O=[N+]([O-])c1cc(C=NN2CCN(Cc3ccccc3Cl)CC2)ccc1Cl	-7	-7	4	0	-2	x	x
Cc1ccc(-n2c(=O)c(C#N)cc3c(=O)n4ccccc4nc32)cc1	-100	i	-88	6	-232	x	x
O=C(Nc1ccc(F)cc1)N[C@@H]1C[C@@H]2O[C@H](CO)CC[C@@H]2O[C@@H]1CCc1ccc(C2=CCCC2)cc1	1	6	3	1	7	x	x
CCCCn1nnnc1C(c1ccccc1)N1CCN(C(=O)C2CCCO2)CC1 (stereo not drawn)	2	-3	0	0	-2	x	x
Clc1ccc(-c2c[n+](Cc3ccc(Cl)cc3Cl)c3n2CCCCC3)cc1	6	2	11*	0	4	-2	0
Nc1ccc(N2CCOCC2)c2nonc12	-12	2	31*	2	-1	-4	-1
CCn1c(SCc2ccc(F)cc2)nc2ccccc2c1=O	-1	10	11*	0	5	-4	-6
Cc1ccc(N(CC(=O)NC2CCCC2)C(=O)CCC(=O)Nc2nc(C)cs2)cc1	-8	3	9.6*	0	-4	-2	4
CN(Cc1nc2ccccc2[nH]1)C(=O)C1CCC(=O)N(C2CCCC2)C1 (stereo not drawn)	-2	1	9.8*	-1	-1	-1	2
CCOc1ccccc1NC(=O)C1CCCN1C(=O)c1cccs1 (stereo not drawn)	-2	-5	10*	0	-4	-7	-2
CC(C)n1ncc(C(N)=O)c1N	2	7	9.8*	0	7	-3	3
Nc1[nH]c(C(=O)c2ccccc2)c(-c2ccc(F)cc2)c1C(=O)NCCc1c[nH]c2ccccc12	-3	-10	0	0	-2	x	x
